This is a sample that favours compounds with a hit; in the whole collection about 5.3% have one here.
Mot1-301 SUMO: blocks SUMOylation pathway, rescuing yeast Mot1-301 growth; S. cerevisiae Mot1-301 growth rescue, ATP luminescence, 38.5C; percent above DMSO median, 100 means doubled; growth rescue, % at 18.8 µM; 320,000 compounds, 1% hits;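 active = every valid replicate shows activation above 250% relative to neutral control wells; inactive = the rest, any valid replicate at or below 250%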;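 note: OY570 slx delta 5 strain wells were the positive control but not used for scaling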
HIF activator: HIF pathway transcriptional activation. U2OS HRE-luciferase reporter, luminescence; normalized: DMSO 0%, desferrioxamine 100%. activation, % at 7.5 µM (by protocol). 300,000 compounds, 0.32% hits. AID 1910;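 active = mean activation of at least 10% of the iron chelator positive control signal, with at least half of replicates also reaching 10%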
M18AAP inhibitor: PfM18AAP enzyme inhibition; recombinant PfM18AAP, H-Glu-NHMec fluorogenic cleavage; inhibition, % at 7.35 µM; 290,000 compounds, 1.2% hits;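 active = inhibition above the campaign mean inhibition over all tested compounds plus 3 SD, cut at about 28% in these data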;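 note: 0% = plate median of test compound wells and 100% = 2 mM ZnCl2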
ALR inh: human ALR oxidase inhibition via reduced H2O2 | AID 485317 | purified ALR, DTT oxidation, H2O2 HRP-luminol luminescence | 290,000 compounds, 3.8% hits | P55789 | inhibition, % (test concentration not listed);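 active = mean replicate inhibition above about 79%, with every replicate also reaching it, limit read from the data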
Target sequence (P55789 whole entry, looked up): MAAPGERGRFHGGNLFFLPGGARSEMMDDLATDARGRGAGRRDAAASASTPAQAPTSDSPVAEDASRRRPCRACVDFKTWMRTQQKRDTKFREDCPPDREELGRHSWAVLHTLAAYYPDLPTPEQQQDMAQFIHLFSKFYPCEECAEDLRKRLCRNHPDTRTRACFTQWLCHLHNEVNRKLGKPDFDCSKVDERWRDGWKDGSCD
* hit, by the source's call; . = no result shown.

SMILES	Mot1-301 SUMO	HIF activator	M18AAP inhibitor	ALR inh
CC(=O)Nc1ccc(S(=O)(=O)Nc2nc3ccccc3nc2N2CCOCC2)cc1	4	.	.	.
CSCCC(NC(=O)c1ccco1)C(=O)NC1CCC(C)CC1 (configuration not stated)	2	.	.	.
O=C([C@@H]1Cc2ccccc2CN1)N1CCN(Cc2ccccc2)CC1	-9	1	4	12
CCn1c(=O)cc(SCC(=O)NCc2cccnc2)c2ccccc21	-3	0	1	-3
O=C1C(Cl)=C(N2CCOCC2)C(=O)N1c1ccc(Br)cc1	0	-2	20	5
CS(=O)(=O)N1CCN=C1SCc1ccc([N+](=O)[O-])cc1	-11	-1	2	99*
CCOc1ccc(-c2cc(N3C(=O)Nc4ccccc4N3O)n[nH]2)cc1	3	0	1	98*
COc1ccc(S(=O)(=O)N2CCN(C(=S)Nc3ccc(S(N)(=O)=O)cc3)CC2)cc1	-15	0	12	2
Cc1ccc(NC(=O)COC(=O)CSC(=S)N2CCOCC2)cc1C	-4	-1	5	.
O=C(CCNS(=O)(=O)c1ccccc1)N1CCN(c2ccccc2)CC1	29	0	2	96*
Cc1cccc(C(=O)Nc2nnc(S(=O)(=O)N(C)Cc3ccco3)s2)c1	45	1	-6	94*
Cc1cc(C)c(C#N)c(SCC(=O)Nc2ccc(S(=O)(=O)Nc3onc(C)c3C)cc2)n1	187	.	-2	96*
O=C(CNC(=O)OCc1ccccc1)Nc1ccc(F)cc1	-1	.	.	0
Cc1ccc(C(=O)NN2CCOCC2)cc1	8	0	-1	98*
c1cc2c(cc1Cn1cnnn1)OCO2	33	-3	-5	-1
CCCC1C(C(=O)OCC)=C(C)NC(C)=C1C(=O)OCC	-7	0	6	99*
Nc1ccc2oc(-c3cccs3)nc2c1	2	3	1	98*
Cc1cc(=O)[nH]c(N=N/C(=N/Nc2ccc(O)cc2)c2ccccc2)n1	-17	12*	16	-4
CCOc1ccc(CCNC(=O)CS(=O)Cc2nc(-c3ccccc3Cl)oc2C)cc1OCC (configuration not stated)	104	1	5	99*
CCc1ccccc1NC(=O)CC(=O)Nc1ccccc1CC	-21	1	-8	.
O=C(COC(=O)c1ccco1)NCCc1ccc(Cl)cc1	-2	.	.	-1
Oc1cccc(NC(=S)N=Nc2c(O)[nH]c3ccccc23)c1	8	3	23	99*
COc1ccc(C(=O)CCNc2ccc(F)cc2)cc1	-8	14*	-9	-10
Cc1c(N)cccc1[N+](=O)[O-]	55	.	.	21
C=CCn1c(SCC(=O)N(CCOC)c2c(N)n(CCCC)c(=O)[nH]c2=O)nnc1-c1ccc(Cl)cc1	153	0	.	.
SMILES	Mot1-301 SUMO	HIF activator	M18AAP inhibitor	ALR inh
CCOc1ccc(C2=Nn3c(CC)nnc3SC2)cc1	-15	.	.	26
CC1=NN(C(N)=S)C(=O)C1N=Nc1ccc(F)cc1 (configuration not stated)	.	3	14	.
CCOC(=O)c1[nH]c(CN2CCN(c3ccc(OC)cc3)CC2)c(C(=O)OCC)c1C	3	1	-5	27
Cc1ccc(-c2nc3cnccn3c2Nc2ccc3c(c2)OCO3)o1	11	1	27	.
COc1ccccc1N1CC(C(=O)Nc2nnc(SCc3cccnc3)s2)CC1=O (configuration not stated)	-1	0	-1	88*
CCc1ccccc1NC(=O)CSc1nc2[nH]c(=O)cc(O)c2s1	1	-1	25	-12
Cc1ccc(-c2nc(CN(C)C(C3CC3)C3CC3)c(C)o2)cc1	316*	0	1	1
Cc1cccc(-n2nc3c(c2NC(=O)c2ccc4c(c2)OCO4)CS(=O)(=O)C3)c1C	-3	-1	7	1
CC1CCCN(c2nc3ccccc3nc2C(C#N)S(=O)(=O)c2cccs2)C1 (configuration not stated)	41	1	1	97*
CC1(C)Cc2cccc(C(=O)Nc3ccc(F)cc3F)c2O1	8	-1	-2	.
NS(=O)(=O)c1ccc(CCN2C(=O)CCC2=O)cc1	273	0	2	3
O=C(Nc1ccc(Cl)c(S(=O)(=O)N2CCCC2)c1)c1cc(=O)[nH]c2ccccc12	-4	.	.	-1
CCN(CC(=O)Nc1ccc(NC(C)=O)cc1)C(=O)/C=C/c1ccc([N+](=O)[O-])cc1	12	1	.	-8
Cc1nc2scc(-c3cccs3)c2c(=O)[nH]1	5	0	4	-2
Oc1ccc(-c2cn3ccccc3n2)cc1	-12	2	6	99*
CS(=O)(=O)c1ccc(C(=O)NCCN2C(=O)S/C(=C\c3cccnc3)C2=O)cc1[N+](=O)[O-]	250	0	9	100*
Cc1ccc(S(=O)(=O)Nc2c(O)ccc3ccccc23)cc1	0	3	.	88*
N#C/C(=N\Nc1ccc(Cl)cc1)C(=N)N1CCCCCC1	-31	0	4	.
O=C(COC(=O)c1ccccc1[N+](=O)[O-])NCCCc1ccccc1	11	1	-5	-9
Cc1cc([N+](=O)[O-])nn1CCC(=O)NC1CCCCCC1	3	1	0	-4
CC(=O)c1ccc(S(=O)(=O)N2CCNC(=O)C2)cc1	-6	.	.	97*
COc1ccc(N=C2SC(CC(=O)Nc3ccccc3)C(=O)N2CCc2ccccn2)cc1 (configuration not stated)	356*	0	-2	-2
Nc1nnc(SCC(=O)Nc2ccc(S(=O)(=O)N3CCOCC3)cc2)s1	-15	0	-5	96*
CC(C)(c1ccc(O)cc1)c1ccc(O)cc1	14	-6	-5	91*
O=C(CCCO)NNc1c2ccccc2nc2ccccc12	14	0	-3	99*
SMILES	Mot1-301 SUMO	HIF activator	M18AAP inhibitor	ALR inh
O=c1/c(=C\c2ccc(F)cc2)sc2n1CCCN=2	9	2	1	49
N#C/C(=C\c1cccs1)C(=O)c1ccccc1Cl	-24	2	17	.
CCNc1nc(NCC)n2c(SCC(=O)Nc3ccc(CC)cc3)nnc2n1	6	0	.	99*
CCOC(=O)c1cc(C#N)c(SCC(=O)OC)[nH]c1=O	9	0	4	99*
CC(OC(=O)c1cccc(S(=O)(=O)N2CCCC2)c1)C(=O)NC1CCCCC1C (configuration not stated)	15	2	.	0
Cc1cc(OCC(=O)Nc2nccs2)c2c(C)cc(=O)oc2c1	54	-1	0	0
CCC1CCCCN1C(=O)COC(=O)c1cc(C)nc2ccccc12 (configuration not stated)	-12	.	.	-6
Cc1csc(NC(=O)CSc2[nH]c(=O)ncc2C)n1	-9	0	.	99*
